Assay outcomes (PubChem)
Hits are enriched below; roughly 7.6% of the tested compounds scored in any of these assays.
MCF10A rereplic = DNA re-replication induction in MCF 10a cells. AID 624296. hit rate 2.9% among 350,000. MCF 10A DNA re-replication, Hoechst nuclear intensity, 48 h. Potency, µM (highest dose often 46.1 µM), for inactives: top-dose activity, positive = re-replication, most hits filed as activators; note: potency is the fitted concentration of half-maximal effect; % of control where 0% means no effect; nearly all actives have a fitted effect of over 50% in size
hERG WT inh = KCNH2 (human, wildtype) channel inhibition | Q12809 | U2OS, BacMam KCNH2, thallium flux FluxOr; hits give low values | activity change, % at 1.84 µM | hit rate 0.37% among 340,000 | AID 720551;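 active = maximum activity change below -70%; inconclusive = maximum activity change between -70% and -50%; inactive = maximum activity change above -50%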; note: % is set by controls: 0 for no effect and ±100 for the full control effect
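U2OS cells were transduced with wild-type KCNH2 virus (2.03 x 10^8 / mL) for 4 h at room temperature, then cultured overnight at 37 C. Thallium flux was read with FluxOr dye. Rate constants were normalized to DMSO controls.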
KCNH2 3.1 inh = blocks the human KCNH2 3.1 channel isoform; U2OS KCNH2 3.1, thallium flux FluxOr; hits give low values; AID 720553; activity change, % (tested at about 1.8 µM); hit rate 0.95% among 340,000;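 active = maximum activity change below -70%; inconclusive = maximum activity change from -70% to -50%; inactive = maximum activity change above -50%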;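 note: thallium influx rate constant from kinetic fluorescence after stimulation buffer; % is set by controls: 0 for no effect and ±100 for the full control effect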
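Channel expression came from 3.1 mutant virus (1.77 x 10^8 /mL) applied to suspended U2OS cells for 4 h. Flux was tracked with FluxOr dye plus Red40 quencher, and kinetic rate constants normalized to controls.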
KB-3-1 cytotox = KB-3-1 parental cell cytotoxicity; KB-3-1 viability, CellTiter-Glo ATP luminescence, 72 h; Potency, µM (doses to about 46.1 µM), actives largely listed as cytotoxic; hit rate 1.4% among 400,000; AID 1347075; note: potency is the fitted concentration of half-maximal effect; % is set by controls: 0 for no effect and ±100 for the full control effect; nearly all actives have a fitted effect of over 60% in size
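KB-3-1 cells, DMEM (no phenol red) + 10% FBS; compound by pin transfer, 72 h, 37 °C. Readout: CellTiter-Glo luminescence after 10 min. Data normalized, curve-fitted.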
SW480 rereplic = inducers of DNA re-replication in SW480 colon cancer cells; SW480 DNA re-replication, Hoechst DNA content imaging, 48 h; Potency, µM (highest dose often 46.1 µM), without a hit: at the highest dose re-replication activation, hits mostly activators; hit rate 1.8% among 340,000; note: potency is the fitted concentration of half-maximal effect; % of control where 0% means no effect; nearly all actives have a fitted effect of over 55% in size
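Image-based DNA-content assay: after two days of treatment, nuclei were labelled with the DNA dye Hoechst and imaged, and hits were compounds raising the count of nuclei showing high fluorescence intensity.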
KB-V1 cytotox = KB-V1 MDR subline cytotoxicity; KB-V1 MDR cells viability, CellTiter-Glo, 72 h; Potency, µM (top dose mostly 46.1 µM), most hits filed as cytotoxic; AID 1347076; hit rate 3.4% among 400,000; note: potency is the fitted concentration of half-maximal effect; % is set by controls: 0 for no effect and ±100 for the full control effect; nearly all actives have a fitted effect of over 60% in size
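Cytotoxicity via CellTiter-Glo luminescence after 72 h compound exposure at 37 degrees C. Cells: drug-selected KB-V1 line, DMEM phenol-red free plus 10% FBS. Compounds tested at multiple concentrations; normalized data fitted to concentration-effect curves.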
Active calls of the source: *; i = inactive; ? = inconclusive; · = no result shown; [ ] = dose if it differs, or a comment. Unless noted, calls come from the whole dose curve; as a rule, active = well fitted curve in the direction sought with a large enough effect; inconclusive = small, poorly fitted or top-dose-only effect, or another doubt; inactive = no such curve, though single readings can be large; an effect the other way counts as inactive or inconclusive.

SMILES	MCF10A rereplic	hERG WT inh	KCNH2 3.1 inh	KB-3-1 cytotox	SW480 rereplic	KB-V1 cytotox
COc1ccc(OCCCC(=O)Nc2cccc([N+](=O)[O-])c2)cc1	27.7%	-8.8	-0.7	i	?	?
CN1CCc2c(c3ccccc3n2C)C1	-2.5%	-1.3	8.5	i	-3.0%	i
COc1ccc(Cc2nnc(SCC(=O)Nc3ccc(C)cc3C)[nH]c2=O)cc1	5.9%	8.0	-1.7	i	-5.5%	i
CCC(COC(=O)Nc1cccc(C)c1)NC(=O)OCC(C)C (centres undefined)	4.5%	20.0	-6.6	i	-3.9%	3.66µM*
COc1ccccc1NC(=O)C/C(N)=N/OCC(=O)Nc1cccc(Cl)c1	-4.7%	-12.8	13.1	i	-3.0%	18.4µM*
COc1c2ccoc2cc2oc(=O)ccc12	-3.3%	1.9	-0.8	i	-1.4%	25.9µM*
CN1CCN(c2ccc(-c3ccc4ccccc4n3)cc2)CC1	13µM*	-2.1	-3.9	i	?	11.6µM*
CC(=O)Nc1ccc(C(=O)OCC(=O)N(Cc2ccccc2)C(C)(C)C)cc1	4.4%	-7.3	-4.3	i	-13.0%	14.6µM*
OC(COc1ccc2ccccc2c1)CN1CCN(c2ccc(F)cc2)CC1 (centres undefined)	?	-6.1	-74.0*	i	-0.6%	i
COC(=O)CN1C(=O)[C@H]2[C@@H](C3CC3)N3C(=O)CN(Cc4ccccn4)C(=O)[C@@]3(Cc3ccccc3)[C@H]2C1=O	6.3%	7.3	8.5	i	-3.7%	i
COc1cccc(CNC(=O)[C@H](C)NC(=O)C2CCN(S(=O)(=O)c3ccccc3)CC2)c1	1.9%	-4.1	-2.3	i	-13.8%	i
CCc1ccccc1NC(=O)COC(=O)c1cn(CC)c2nc(C)ccc2c1=O	·	·	·	i	·	i
CCCN1CCC(=O)N([C@H](CSc2ccc(C)cc2)Cc2ccccc2)CC1	2.3%	17.3	-101.2*	i	3.4%	i
CC(=O)Nc1c(Br)cc2c(c1Br)Cc1cc([N+](=O)[O-])ccc1-2	?	-0.2	3.9	i	4.11µM*	?
CCOc1ccc(-c2nc3c(c(SCC(=O)N4CCCCC4)n2)Cc2ccccc2O3)cc1	·	·	·	i	·	i
COc1ccc(-c2csc(C(NC(C)=O)c3ccccc3)n2)cc1 (centres undefined)	·	·	·	i	·	i
CC1(C(=O)NCc2ccccc2)Cc2c(-c3ccc4c(c3)OCO4)ccnc2O1 (centres undefined)	·	·	·	4.61µM*	·	2.06µM*
CCc1cc(C(=O)Nc2c(C)nn(Cc3ccccc3Cl)c2C)no1	·	·	·	i	·	i
COc1ccc(-n2c(NN)nc3sc4c(c3c2=O)CCCC4)cc1	6.8%	-8.4	4.5	?	?	i
COc1ccc(S(=O)(=O)Nc2ccccc2C(N)=O)cc1OC	-7.3%	-3.4	39.8	i	6.51µM*	i
CCOC(=O)c1ccc(CNC(=O)c2cc(COc3ccccc3SC)on2)o1	?	-3.6	-0.2	i	16.0%	i
CCCC(=O)Nc1cc(Cl)ccc1N1CCN(C(=O)CC)CC1	18.4µM*	-6.3	5.3	i	20.9%	?
Cc1ccc(-n2nc(C)cc2Nc2ncc(Cl)cc2Cl)cc1	?	-2.1	4.6	i	?	20.6µM*
CCCc1cc(C(=O)N2CCC(n3nccc3NC(=O)c3ccc(OC)cc3)CC2)no1	0.1%	-2.3	1.4	i	18.4%	i
COc1cc2nc(SCc3ccc(Cl)cc3Cl)n(Cc3cccs3)c(=N)c2cc1OC	?	-1.1	-28.0	23.1µM*	-5.1%	6.51µM*
SMILES	MCF10A rereplic	hERG WT inh	KCNH2 3.1 inh	KB-3-1 cytotox	SW480 rereplic	KB-V1 cytotox
CCOC(=O)c1sc(-c2ccc(OC)cc2)cc1N	?	2.1	-0.5	i	17.7%	i
Cc1ccc(-c2cc(C(=O)N3CCOCC3)c3ccccc3n2)cc1	8.8%	-4.4	-1.5	i	-0.8%	i
CC1CCCC=CC2CC(OC(=O)CN(C)C)CC2C(O)C=CC(=O)O1 (centres undefined)	?	-7.2	2.0	0.0082µM*	?	?
O=C(c1cc(N2C(=O)C3C4CCC(C4)C3C2=O)ccc1Cl)N1CCN(c2ccccc2)CC1 (centres undefined)	-35.6%	1.2	-3.0	i	?	3.26µM*
COc1cc(C(=O)C(=O)N2CCN(c3ccccc3)CC2)cc(OC)c1OC	·	·	·	20.6µM*	·	?
CCCCNC(=O)C1=CC(c2ccc3c(c2)OCO3)=NS(=O)(=O)N1C	·	·	·	i	·	i
Cc1ccc(NC(=O)CSc2nc3ccc(Nc4nc(N5CCOCC5)nc(N5CCOCC5)n4)cc3s2)cc1	5.8µM*	-2.8	-2.2	?	?	?
COc1ccc(CN(C2CC2)S(=O)(=O)c2ccccc2Br)cc1	?	0.2	0.4	?	?	i
OC(Cc1cccc(Br)c1)c1ncc(-c2ccccc2C(F)(F)F)[nH]1 (centres undefined)	·	·	·	i	·	?
O=C(NN1CCOCC1)c1cccc(COc2cccc(Br)c2)c1	-4.5%	-3.4	20.8	i	-10.4%	i
O=C(CNC(=O)c1ccncc1)N/N=C/c1ccc(Br)cc1	0.4%	11.2	-108.9*	i	?	i
CCCCn1nnc(NC(=S)NC(=O)c2ccc(-c3cccc(Cl)c3Cl)o2)n1	14.0%	-4.2	30.2	?	-5.0%	14.6µM*
CSc1ccccc1OCc1cc(C(=O)N2CCCC(C)C2)no1 (centres undefined)	15.3%	1.7	7.8	i	-0.3%	?
CCCCCCNC(=O)n1cc(F)c(=O)[nH]c1=O	21.2%	·	·	·	42.3%	·
COc1cccc(C2NC(=O)NC(C)=C2C(=O)Nc2ccc(C)cc2)c1OC (centres undefined)	?	-13.9	2.7	i	14.9%	i
COc1cccc(NC(=O)Nc2nc(-c3ccc(OC)c(OC)c3)cs2)c1	20.6µM*	-16.4	18.7	18.4µM*	7.1%	?
Cc1cc(C)cc(NC(=O)Nc2ccc(-n3ccc(C(F)(F)F)n3)cc2)c1	20.6µM*	9.7	-3.3	i	?	i
CCc1ccc(NC(=O)C(CC)Sc2nc3cc4c(cc3c(=O)n2Cc2ccco2)OCO4)cc1 (centres undefined)	18.4µM*	-12.8	-47.7	?	?	?
CC(=O)N1CCc2c(sc3c2c(=O)n(CCc2ccccc2)c(=O)n3Cc2ccccc2C)C1	·	·	·	i	·	?
O=C(c1cc(COc2c(F)cccc2F)on1)N1CCN(C2CCCCC2)CC1	?	26.4	-81.2*	i	36.1%	i
O=S(=O)(CCc1ccncc1)c1ccc(Cl)cc1	-2.2%	15.3	-1.0	i	1.3%	i
Cc1cc(Cl)ccc1OCC(=O)Nc1ccncc1	16.4µM*	1.0	-7.4	i	-21.8%	?
